# In PubChem BioAssay (NCATS):
# Results filed as inconclusive are left out. Entries that show only a call come without a potency. Unmarked numbers belong to inactive results. Activity calls are given as the source filed them. The call rests on the fitted dose curve; in most records, active means well fitted cell-killing curve with a large enough effect; inconclusive means small, poorly fitted or top-dose-only effect; inactive means no such curve, though single readings can be large or run the other way.
# Assay: qHTS of pediatric cancer cell lines to identify multiple opportunities for drug repurposing: Primary screen for Rh30 cells (AID 1347107); further: nearly all actives have a fitted effect of over 75% in size
# Details: Rh30 rhabdomyosarcoma viability, CellTiter-Glo luminescence, 48 h; series mostly up to 46 µM; activity change, negative = cytotoxic: at the top concentration
# From the text: Drug repurposing or repositioning has been offered as a strategy for drug development in oncology programs. This approach has special potential for childhood cancers and other rare or orphan diseases, where the expected return on new drug development has been a disincentive to pharmaceuticals.
# In this project we exploit the poly-pharmacology of drugs to discover new indications via phenotypic screening of a panel of 19 well-characterized cell lines derived from solid tumors seen in children and adolescents. The goal is to identify approved drugs with previously unrecognized anticancer properties that has the potential to reveal new mechanisms and biological processes involved in carcinogenesis or drug resistance. We employed a titration-based paradigm (quantitative high-throughput screening or qHTS), where all compounds were tested at multiple concentrations for their effect on cell viability. Concentration-response curves (CRCs) were derived directly from the primary screen, and both potency and efficacy values were used to identify compounds with robust bioactivity profiles. We screened the NIH Chemical Genomics Center (NCGC) Pharmaceutical Collection (NPC) and Mechanism Interrogation Plate (MIPE) small molecule collections of approved and investigational compounds against these cell lines; and measured metabolically active cells after 48 hours of compound treatment as a proxy for cell viability.
# Assay Submitter: Nathalia J. Martinez, National Center for Advancing Translational Sciences, National Institutes of Health, Rockville, MD, USA; email: natalia.martinez@nih.gov
# [1] Shen, M et al. Quantitative high-throughput phenotypic screening of pediatric cancer cell lines identifies multiple opportunities for drug repurposing. Oncotarget 2017 Dec 19;9(4):4758-4772. PMID 29435139.
# The cells were obtained from University of North Carolina (UNC), Pediatric Preclinical Testing Program (PPT), and Coriell Institute (CI).
# qHTS cell viability assay:
# Cells were assayed in growth media at a density of 500-1,000 cells/well. Five microliters of cells were dispensed into 1,536-well, white, solid-bottom, TC-treated plates (Greiner Bio One) using a multidrop dispenser and incubated at 37 degrees C, 5% CO2, under a humidified atmosphere for 5 hours. Twenty-three nanoliters of compounds and controls (neutral control DMSO or positive control bortezomib at final concentration of 2.3 µM) were subsequently transferred by Kalypsys pintool. For primary screens, the MIPE collection was tested at 11-point dilutions (final concentrations range from 0.78 nM to 46 µM) and the NPC collection at 8-point dilutions (final concentrations range from 0.59 nM to 46 µM). Compounds tested in follow-up screens were assayed at 11-point dilutions. Cells were incubated for 48 hours, followed by addition of 3 µL of CellTiter-Glo (Promega). After a 15 min incubation at room temperature, samples were analyzed for luminescence intensity using a ViewLux High-throughput CCD imager equipped with clear filters.
# Potency means the concentration at half of the fitted maximal effect.
SMILES,Potency,"activity change, negative = cytotoxic"
Cc1cc(NS(=O)(=O)c2ccc(N)cc2)no1,inactive,–
O=C(NCC1CN(c2ccc(N3CCOCC3=O)cc2)C(=O)O1)c1ccc(Cl)s1 (stereo not given),inactive,–
C[C@]12C=CC(=O)C=C1CC[C@@H]1[C@@H]2C(=O)C[C@@]2(C)[C@H]1CC[C@]2(O)C(=O)CO,inactive,–
Cc1noc(NS(=O)(=O)c2ccc(N)cc2)c1C,inactive,–
CC(C)OC(=O)C(C(=O)OC(C)C)=C1SC=CS1,–,8.46%
CNNCc1ccc(C(=O)NC(C)C)cc1,inactive,–
O=C(O)c1cn(C2CC2)c2cc(N3CCNCC3)c(F)cc2c1=O,inactive,–
CC(=O)[C@H]1CC[C@H]2[C@@H]3CC=C4C[C@@H](O)CC[C@]4(C)[C@H]3CC[C@]12C,inactive,–
O=S(=O)(O)CCS,inactive,–
Cc1nnc(NS(=O)(=O)c2ccc(N)cc2)s1,–,7.09%
CCOC(=O)c1ccc(OC(=O)CCCCCN=C(N)N)cc1,inactive,–
COC(=O)Nc1nc2ccc(Sc3ccccc3)cc2[nH]1,inactive,–
CCCN[C@H]1CCc2nc(N)sc2C1,inactive,–
Cc1onc(-c2ccccc2Cl)c1C(=O)N[C@@H]1C(=O)N2[C@@H]1SC(C)(C)[C@@H]2C(=O)O,inactive,–
COc1cccc(N(C)C(=S)Oc2ccc3c(c2)CCCC3)n1,inactive,–
COCCCOc1cc(C[C@@H](C[C@H](N)[C@@H](O)C[C@H](C(=O)NCC(C)(C)C(N)=O)C(C)C)C(C)C)ccc1OC,inactive,–
CC(C)(Sc1cc(C(C)(C)C)c(O)c(C(C)(C)C)c1)Sc1cc(C(C)(C)C)c(O)c(C(C)(C)C)c1,inactive,–
CCn1cc(C(=O)O)c(=O)c2cc(F)c(N3CCN(C)CC3)cc21,inactive,–
S=P(N1CC1)(N1CC1)N1CC1,–,23.1% [at 92.7 µM]
N=C(N)c1ccc(OCCCCCOc2ccc(C(=N)N)cc2)cc1,–,4%

SMILES,Potency,"activity change, negative = cytotoxic"
Cn1nnc2c(C(N)=O)ncn2c1=O,inactive,–
C[C@@H](CN1CC(=O)NC(=O)C1)N1CC(=O)NC(=O)C1,inactive,–
CN1CCCC(n2nc(Cc3ccc(Cl)cc3)c3ccccc3c2=O)CC1 (stereo not given),–,12.8%
CN(Cc1cc(Br)cc(Br)c1N)C1CCCCC1,inactive,–
COc1nc(N)nc2c1ncn2[C@@H]1O[C@H](CO)[C@@H](O)[C@@H]1O,inactive,–
CCOCC(O)COc1ccc(NC(=O)CC[S+](C)C)cc1 (stereo not given),inactive,–
NCCCC(O)(P(=O)(O)O)P(=O)(O)O,–,21.4%
CC1(C)[C@H](C(=O)O)N2C(=O)C[C@H]2S1(=O)=O,–,23.1%
COc1cc2ncnc(Nc3cccc(Cl)c3)c2cc1OC,–,-4.03%
CC(C)C1CCC(C(=O)N[C@H](Cc2ccccc2)C(=O)O)CC1 (stereo not given in full),inactive,–
COc1c(N2CCNC(C)C2)c(F)cc2c(=O)c(C(=O)O)cn(C3CC3)c12 (stereo not given),inactive,–
CO[C@@H]1[C@@H](OC(N)=O)[C@@H](O)[C@H](Oc2ccc3c(O)c(NC(=O)c4ccc(O)c(CC=C(C)C)c4)c(=O)oc3c2C)OC1(C)C,inactive,–
NC1(c2ccc(-c3nc4ccn5c(=O)[nH]nc5c4cc3-c3ccccc3)cc2)CCC1,18.7 µM (active),–
NC(=O)c1cccc(N)c1,–,11%
CCCOc1ccc(C(=O)OCCN(CC)CC)cc1N,inactive,–
Nc1nc(N)nc(-c2cc(Cl)ccc2Cl)n1,inactive,–
N[C@@H](Cc1ccc(O)c(O)c1)C(=O)O,–,29.7%
CCN1CCCC1CNC(=O)c1cc(S(N)(=O)=O)ccc1OC (stereo not given),–,24.6%
CCN(C)C(=O)Oc1cccc([C@H](C)N(C)C)c1,inactive,–
O=C(N[C@H](CO)[C@H](O)c1ccc([N+](=O)[O-])cc1)C(Cl)Cl,inactive,–
